Laboratory results as given in the supplement of paper PMC6411743.
± gives the standard deviation of the averaged measurements. The full data set covers some 5,400 targets. This sample favours those with the largest changes.

Compound: Nc1nc2c(ncn2[C@@H]2O[C@H](COP(=O)(O)OP(=O)(O)OP(=O)(O)O)[C@@H](O)[C@H]2O)c(=O)[nH]1 [guanosine triphosphate]
Test: NP40-soluble protein abundance relative to vehicle (solubility fold change) (ratio); higher = more soluble protein in presence of GTP
Method: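 Solubility proteome profiling in Jurkat crude lysate. Lysate was treated with Mg-GTP (0.1-10 mM) for 10 min at room temperature and 3 min at 37 °C, then solubilised with 0.8% NP40 and benzonase, followed by ultracentrifugation. Proteins were quantified by TMT10 LC-MS/MS; the value is the NP40-soluble abundance relative to the NP40-processed vehicle, from 3 independent experiments.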

Chain of UniProt Q49A26 (Q49A26 whole entry): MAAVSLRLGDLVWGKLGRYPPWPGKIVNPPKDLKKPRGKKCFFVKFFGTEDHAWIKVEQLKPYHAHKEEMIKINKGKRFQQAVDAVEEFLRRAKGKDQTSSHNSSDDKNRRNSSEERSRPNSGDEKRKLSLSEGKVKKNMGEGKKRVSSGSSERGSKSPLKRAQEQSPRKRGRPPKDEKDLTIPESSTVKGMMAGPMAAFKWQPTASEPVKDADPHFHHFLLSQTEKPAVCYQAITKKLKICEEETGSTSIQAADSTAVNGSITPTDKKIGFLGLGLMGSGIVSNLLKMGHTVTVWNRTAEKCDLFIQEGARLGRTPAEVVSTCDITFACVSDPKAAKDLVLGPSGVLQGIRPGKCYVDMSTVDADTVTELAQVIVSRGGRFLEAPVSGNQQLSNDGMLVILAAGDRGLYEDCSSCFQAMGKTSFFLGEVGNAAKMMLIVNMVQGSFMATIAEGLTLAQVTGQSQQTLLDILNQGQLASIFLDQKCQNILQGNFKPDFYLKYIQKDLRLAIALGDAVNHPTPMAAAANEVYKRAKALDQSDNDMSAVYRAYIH
Chain of UniProt Q04721 (Q04721 whole entry): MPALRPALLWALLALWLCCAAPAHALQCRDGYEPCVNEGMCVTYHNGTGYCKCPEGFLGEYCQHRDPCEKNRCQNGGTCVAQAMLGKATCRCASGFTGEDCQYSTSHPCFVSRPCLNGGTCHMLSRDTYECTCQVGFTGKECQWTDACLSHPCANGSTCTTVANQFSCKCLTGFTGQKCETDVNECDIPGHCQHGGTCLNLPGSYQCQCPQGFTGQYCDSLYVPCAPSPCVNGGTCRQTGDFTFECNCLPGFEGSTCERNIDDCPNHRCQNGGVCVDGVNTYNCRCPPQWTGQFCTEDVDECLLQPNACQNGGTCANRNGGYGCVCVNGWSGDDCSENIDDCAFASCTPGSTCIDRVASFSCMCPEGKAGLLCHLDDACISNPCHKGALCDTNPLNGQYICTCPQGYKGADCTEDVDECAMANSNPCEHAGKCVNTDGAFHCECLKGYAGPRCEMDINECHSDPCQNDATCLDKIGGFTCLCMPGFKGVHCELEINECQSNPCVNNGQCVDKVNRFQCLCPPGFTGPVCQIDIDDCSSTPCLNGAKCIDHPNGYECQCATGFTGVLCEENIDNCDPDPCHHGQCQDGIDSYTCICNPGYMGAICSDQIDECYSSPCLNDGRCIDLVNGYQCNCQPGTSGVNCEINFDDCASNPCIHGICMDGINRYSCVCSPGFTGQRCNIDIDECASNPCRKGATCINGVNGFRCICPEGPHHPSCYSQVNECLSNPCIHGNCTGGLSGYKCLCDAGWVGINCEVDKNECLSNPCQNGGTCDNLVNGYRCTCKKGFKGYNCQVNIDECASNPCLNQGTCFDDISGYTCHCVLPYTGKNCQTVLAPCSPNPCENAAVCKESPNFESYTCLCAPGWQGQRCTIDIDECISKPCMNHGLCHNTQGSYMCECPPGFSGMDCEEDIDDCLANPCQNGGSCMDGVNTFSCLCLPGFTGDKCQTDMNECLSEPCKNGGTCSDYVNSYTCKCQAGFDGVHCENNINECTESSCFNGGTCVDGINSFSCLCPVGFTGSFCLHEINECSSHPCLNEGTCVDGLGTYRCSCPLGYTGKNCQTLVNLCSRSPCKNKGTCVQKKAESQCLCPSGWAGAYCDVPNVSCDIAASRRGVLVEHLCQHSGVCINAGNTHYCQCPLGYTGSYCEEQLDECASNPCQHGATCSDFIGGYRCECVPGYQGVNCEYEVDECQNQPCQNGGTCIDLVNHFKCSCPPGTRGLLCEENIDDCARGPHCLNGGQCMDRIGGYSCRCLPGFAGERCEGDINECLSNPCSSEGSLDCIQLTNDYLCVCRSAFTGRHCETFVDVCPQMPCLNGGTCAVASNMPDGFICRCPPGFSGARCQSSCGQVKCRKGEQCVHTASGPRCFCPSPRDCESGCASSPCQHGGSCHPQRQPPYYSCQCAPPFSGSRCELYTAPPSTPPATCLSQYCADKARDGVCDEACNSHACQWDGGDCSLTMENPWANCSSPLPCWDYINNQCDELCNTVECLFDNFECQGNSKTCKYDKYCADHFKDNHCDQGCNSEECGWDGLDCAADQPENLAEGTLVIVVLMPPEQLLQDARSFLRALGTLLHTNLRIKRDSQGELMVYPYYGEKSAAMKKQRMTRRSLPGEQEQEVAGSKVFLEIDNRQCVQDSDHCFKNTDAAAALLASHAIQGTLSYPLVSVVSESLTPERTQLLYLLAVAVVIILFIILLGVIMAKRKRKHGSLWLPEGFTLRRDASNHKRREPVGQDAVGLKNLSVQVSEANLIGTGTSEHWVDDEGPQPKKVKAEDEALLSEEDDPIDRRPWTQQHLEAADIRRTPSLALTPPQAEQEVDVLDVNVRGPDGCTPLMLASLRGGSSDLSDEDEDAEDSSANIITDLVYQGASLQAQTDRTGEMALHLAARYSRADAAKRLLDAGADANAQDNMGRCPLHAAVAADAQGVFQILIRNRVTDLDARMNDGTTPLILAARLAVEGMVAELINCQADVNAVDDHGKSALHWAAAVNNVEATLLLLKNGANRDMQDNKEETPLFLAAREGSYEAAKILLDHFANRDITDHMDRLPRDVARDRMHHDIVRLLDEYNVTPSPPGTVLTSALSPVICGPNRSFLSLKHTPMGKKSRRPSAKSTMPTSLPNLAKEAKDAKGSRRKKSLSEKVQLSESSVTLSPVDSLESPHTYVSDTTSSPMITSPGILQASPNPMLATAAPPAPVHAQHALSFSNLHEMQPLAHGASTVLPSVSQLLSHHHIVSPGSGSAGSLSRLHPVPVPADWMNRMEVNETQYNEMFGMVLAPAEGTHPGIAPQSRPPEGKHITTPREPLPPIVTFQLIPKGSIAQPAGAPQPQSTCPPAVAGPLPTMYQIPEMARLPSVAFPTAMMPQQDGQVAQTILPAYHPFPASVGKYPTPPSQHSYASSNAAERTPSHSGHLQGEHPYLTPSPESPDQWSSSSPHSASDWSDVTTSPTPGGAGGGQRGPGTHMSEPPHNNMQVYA

Target	NP40-soluble protein abundance (concentration: 0.1mM)	NP40-soluble protein abundance (concentration: 0.5mM)	NP40-soluble protein abundance (concentration: 1mM)	NP40-soluble protein abundance (concentration: 2mM)	NP40-soluble protein abundance (concentration: 4mM)	NP40-soluble protein abundance (concentration: 6mM)	NP40-soluble protein abundance (concentration: 8mM)	NP40-soluble protein abundance (concentration: 10mM)
UniProt Q14789|Q14789-2	1 ± 0.019	0.984 ± 0.041	1.02 ± 0.022	0.989 ± 0.049	0.993 ± 0.026	1 ± 0.035	1.02 ± 0.046	1.01 ± 0.051
UniProt Q13085|A0A087X126	1.09 ± 0.08	1.09 ± 0.11	1.03 ± 0.088	1.07 ± 0.14	1.05 ± 0.11	1.04 ± 0.097	0.975 ± 0.072	0.956 ± 0.056
NOTCH2 (UniProt Q04721)	0.991 ± 0.023	1.03 ± 0.042	1.086 ± 0.0064	1.12 ± 0.069	0.967 ± 0.22	1.08 ± 0.23	1.08 ± 0.028	1.06 ± 0.08
UniProt Q49A26|Q49A26-3|Q49A26-4	1.044 ± 0.0023	1.06 ± 0.036	1.15 ± 0.03	1.27 ± 0.028	1.52 ± 0.16	1.72 ± 0.026	1.97 ± 0.078	2.27 ± 0.094
ANKRD11 (UniProt Q6UB99)	1.01 ± 0.024	1.01 ± 0.092	1.1 ± 0.027	1.1 ± 0.06	1.1 ± 0.041	1.08 ± 0.042	1.18 ± 0.073	1.17 ± 0.073
